Shown are actives, neighbours in structure and some others; about 4.1% of the full set was active somewhere.
tim23-1 inh: tim23-1 yeast growth inhibition; S. cerevisiae tim23-1 growth, BacTiter-Glo luminescence, 24 h; inhibition, % at 20 µM; actives 1.3% (n = 330,000); AID 463212;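 active = growth inhibition of the mutant yeast at or above 50%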;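 note: temperature-sensitive mutant grown at 25 °C; plate controls were DMSO-treated mutant yeast for no effect and medium wells lacking yeast for full effect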
tim10-1 inh: tim10-1 yeast growth inhibition | S. cerevisiae tim10-1 ts strain growth, BacTiter-Glo, 24 h | inhibition, % at 20 µM | actives 2.2% (n = 330,000) | AID 463190;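 active = inhibition of at least 40%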;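 note: mutant grown at 25 °C; 0% = DMSO wells with yeast and 100% = wells holding no yeast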
NALP3 yeast inh: inhibitors of NALP3 inflammasome in yeast. actives 0.39% (n = 330,000). AID 2825. Yeast reconstituted NLRP3/ASC/caspase-1, beta-gal luminescence, 24 h. inhibition, % at 10 µM;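 active = inhibition of 50% or more; inactive = inhibition below 50%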;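 note: plate controls were induced DMSO wells for no effect and uninduced yeast grown without galactose for full effect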
PfHsp90 yeast 2: inhibits growth of yeast expressing Plasmodium falciparum Hsp90. S. cerevisiae expressing PfHsp90, BacTiter-Glo ATP, 48 h; yeast lacking PDR1 and PDR3 efflux regulators. inhibition, % at 9.4 µM. actives 0.32% (n = 310,000);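 active = every replicate shows inhibition above about 80%, whatever the replicate mean, limit read from the data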;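 note: 0% = DMSO neutral controls and 100% = 20 µM radicicol positive controls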
NALP1 inh: NALP1 inhibition | S. cerevisiae NALP1/ASC/caspase-1 growth, X-gal OD620, 72 h | inhibition, % at 10 µM | actives 0.61% (n = 280,000); in the data active = inhibition mostly above about 24%, no sharp cut-off; inactive = mostly below about 32%
TIM10 inh: growth inhibitors of TIM10 yeast strain. AID 463195. S. cerevisiae TIM10 strain growth, BacTiter-Glo luminescence, 24 h. inhibition, % at 10 µM. actives 1.4% (n = 330,000);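 active = inhibition of 40% or more at the single tested concentration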;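 note: wild-type TIM10 isogenic control strain grown at permissive 25 °C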
tim10-1 confirm: confirmation of tim10-1 mutant yeast growth inhibitors; AID 463213; S. cerevisiae tim10-1 ts strain growth, BacTiter-Glo, 24 h; inhibition, % at 20 µM; actives 56% (n = 7,400); shares compounds with tim10-1 inh;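 active = inhibition of yeast growth at or above a set limit in either of two repeat tests at 20 µM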;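 note: tim10-1 mutant grown at permissive 25 °C to find synthetic lethal compounds; 0% = DMSO yeast wells and 100% = medium wells without yeast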
* hit, by the source's call; . = not tested or not shown.

SMILES | tim23-1 inh | tim10-1 inh | NALP3 yeast inh | PfHsp90 yeast 2 | NALP1 inh | TIM10 inh | tim10-1 confirm
Cc1ccc(S(=O)(=O)c2nc(S(C)(=O)=O)sc2N2CCCCC2C)cc1 (stereo not drawn) | 43 | 42* | -96 | -80 | -21 | 37 | 43*
CC(C)c1ccc2oc(-c3cc(N)ccc3O)nc2c1 | 49 | 52* | 9 | -107 | 13 | 4 | 33*
Cc1ccccc1NC(=O)CC1SC(=O)N(c2ccccc2)C1=O (stereo not drawn) | 37 | 45* | 8 | 4 | -10 | 7 | 38*
O=C(COC(=O)c1nc(Cl)ccc1Cl)NC1CCCCC1 | 13 | 12 | 2 | 10 | . | -5 | .
O=C(CSc1nc2[nH]ncc2c(=O)[nH]1)N1CCCCC1 | . | . | . | 16 | 14 | . | .
CCS(=O)(=O)c1ncc(Cl)c(C(=O)Nc2ccccc2OC)n1 | 18 | -5 | 15 | -8 | -1 | -14 | .
COc1ccc(N(CC(=O)Nc2cc(OC)c(OC)cc2C(=O)O)S(=O)(=O)c2c(C)noc2C)cc1 | 9 | 19 | 1 | -8 | 13 | 7 | .
CCC(C(=O)Nc1cccc(S(=O)(=O)N(C)c2ccccc2)c1)c1ccccc1 (stereo not drawn) | 24 | 9 | 15 | 8 | . | 5 | .
CCC(=O)Nc1ccc(C(=O)c2ccccc2)cc1 | 20 | 23 | 20 | 1 | 14 | 17 | .
Cc1ccnc(SCCn2c(N3CCC(C)CC3)nc3c2c(=O)n(C)c(=O)n3C)n1 | 32 | 45* | 13 | 1 | . | 30 | 28
Cc1ccc(S(=O)(=O)/N=C(\N)Nc2nc(C)c3ccccc3n2)cc1 | 31 | 45* | 7 | 7 | 18 | 7 | 10
COc1ccc(-c2nnc(COc3ccc4ccccc4c3)o2)cc1OC | -3 | 43* | 22 | -36 | 22 | 6 | 12
COc1cc(/C=C(\C#N)C(=O)NCC2CCCO2)c([N+](=O)[O-])cc1OC (stereo not drawn) | 34 | 34 | 4 | -15 | 0 | 22 | .
CN(Cc1ccccc1)C(=O)COC(=O)c1cc(=O)[nH]c2ccccc12 | 2 | -6 | -4 | . | . | -1 | .
Cc1ccc(NC(=O)CN(C)C(=O)COc2cccc3ccc(C)nc23)cc1 | -4 | 5 | 9 | 38 | . | 3 | .
Cc1nn(-c2ccccc2)c(C)c1C(=O)NCc1ccc(F)cc1 | 17 | -3 | 17 | -16 | 36 | -11 | .
CCNc1ccc(Br)cc(C(=O)/C=C/c2c(Cl)cccc2Cl)c1=O | 33 | 55* | 16 | 29 | 59 | 39 | 49*
N/C(=N\OC(=O)Cc1ccc([N+](=O)[O-])cc1)c1cccc(Br)c1 | 24 | 58* | 5 | . | -1 | 13 | 50*
Nc1ccc(Cl)c(-c2nc3ncccc3o2)c1 | -1 | -1 | 14 | -9 | -14 | 8 | .
CCOC(=O)c1c(NC(N)=O)sc(C)c1C | 17 | 14 | 13 | -4 | 20 | 11 | .
COc1ccc(C(=O)O/N=C(\N)c2ccncc2)cc1OC | 0 | -12 | 7 | 1 | 11 | 4 | .
CCc1c(C)[nH]n(-c2nc(-c3ccccc3)cs2)c1=O | 33 | 50* | -20 | 21 | -10 | 18 | 31*
CCOc1ccc(/C=N/n2cc(-c3ccccc3)[nH]c2=S)cc1 | -3 | 42* | 14 | -12 | -11 | 21 | 15
O=C(/C=C/c1c(Cl)nc2ccccn12)N1CCN(c2ccccc2F)CC1 | 41 | 46* | 27 | 10 | 6 | 32 | 36*
C=C(C)CSc1nncn1/N=C/c1ccc(OC)cc1 | 28 | 43* | -1 | 14 | 17 | 19 | 32*
N#C/C(=C\c1ccc(O)cc1)C(=O)NCc1ccccc1 | 33 | 24 | 25 | -2 | 2 | 16 | .
COC(=O)c1ccccc1NC(=S)NC(=O)C1CCCCC1 | 41 | 41* | 20 | -4 | 20 | 30 | 34*

High-throughput results deposited in PubChem by several laboratories.
